The entries come from a sample that favours hits as a whole.
ERG-DNA inh – qHTS for Small Molecule Inhibitors of the ERG Ets/DNA interaction. Transcriptional regulator ERG (Homo sapiens), P11308. 370,000 tested, 0.028% active. Potency, µM (doses to about 76.9 µM), without a hit: at the highest dose FP activity, negative = inhibition, usual class: inhibitors. fluorescence polarization, His-ERG Ets domain / labelled DNA; active = well fitted inhibition curve with a large enough effect in the polarisation, with a control signal flat; inconclusive = small, poorly fitted or top-dose-only effect, or effect the other way, or a change in a side signal; inactive = no such curve, though single readings can be large or run the other way; the % refers to the polarisation;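 note: polarization taken with two DNA probes labelled with fluorescein and Texas red; potency is the fitted concentration of half-maximal effect; % of control where 0% means no effect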
Target sequence (P11308 whole entry, looked up, the tested form may be a part): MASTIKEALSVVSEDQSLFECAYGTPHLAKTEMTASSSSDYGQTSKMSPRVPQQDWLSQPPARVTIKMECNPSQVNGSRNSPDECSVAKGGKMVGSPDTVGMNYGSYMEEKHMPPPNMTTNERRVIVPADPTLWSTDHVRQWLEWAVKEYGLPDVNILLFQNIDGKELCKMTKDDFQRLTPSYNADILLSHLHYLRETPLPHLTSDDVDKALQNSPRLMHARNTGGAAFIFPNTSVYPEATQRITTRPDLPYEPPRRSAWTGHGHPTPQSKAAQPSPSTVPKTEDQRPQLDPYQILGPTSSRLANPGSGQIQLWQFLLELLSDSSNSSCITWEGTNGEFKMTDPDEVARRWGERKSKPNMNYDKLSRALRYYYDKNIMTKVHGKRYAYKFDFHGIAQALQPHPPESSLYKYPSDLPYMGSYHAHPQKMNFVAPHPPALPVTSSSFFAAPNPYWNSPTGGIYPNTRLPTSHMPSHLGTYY
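His-tagged ERG Ets domain (1 uM in the protein solution; 300mM KCl, 50mM Tris-HCl, 1mM EDTA, 1mM DTT, pH 7.5) received compound, then a probe mix of 5 nM fluorescein-DNA and 100nM Texas-615-DNA. Fluorescence polarization was read for both dyes.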
RORg inh – qHTS for inhibitors of ROR gamma transcriptional activity; Nuclear receptor ROR-gamma (Mus musculus), P51450; Drosophila S2 Gal4-RORgamma UAS-luciferase reporter, 20 h; Potency, µM (doses to about 53.6 µM), for the others: top-dose activity change, negative = inhibition, actives largely listed as inhibitors; 310,000 tested, 5.4% active; note: potency is the fitted concentration of half-maximal effect; % is set by controls: 0 for no effect and ±100 for the full control effect; nearly all actives have a fitted effect of over 60% in size
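Using a luciferase readout, inhibitors were identified by reduced reporter activity in Drosophila cells coexpressing a copper-inducible Gal4–ROR gamma fusion and UAS-driven Photinus luciferase, incubated 20 hr after 700 uM copper sulfate.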
Giardia killer – Small Molecules that selectively kill Giardia lamblia: qHTS. activity change, % at 7.66 µM, hits read low. 340,000 tested, 0.15% active. AID 540267, 2011. Giardia lamblia trophozoite viability; in the data active = activity change below about -80%; inconclusive = between about -30% and that limit;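 note: parasites exposed to compound for two days anaerobically before the ATP read; % is set by controls: 0 for no effect and ±100 for the full control effect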
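Anaerobic 48 hrs incubation at 37 deg C of 100 trophozoites/well with test compounds; ATPLite 1-Step luminescence, 15-30 min RT, reports cellular ATP as viability.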
a7 integrin act – qHTS for Activators of Integrin-Mediated Alleviation for Muscular Dystrophy; alpha7betagal myoblasts, beta-gal FDG fluorescence, 48 h; Potency, µM (titrated, usually from 38.3 µM), without a hit: top-dose activation, actives largely listed as activators; 350,000 tested, 0.064% active;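 note: potency is the fitted concentration of half-maximal effect; 100% = response of the positive control SU9516; nearly all actives have a fitted effect of over 60% in size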
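Alpha7betagal+/- myoblasts (passage 13) were plated 16-24 hr, then exposed to compounds (1:260 dilution of DMSO stock) for 48 hours at 37C. After MPER lysis, β-galactosidase reporter activity was read as FDG fluorescence (ex 480/em 540) after 30 minutes.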
Gal4-VP16 FLuc – VP16 counterscreen qHTS for inhibitors of ROR gamma transcriptional activity. Drosophila S2 Gal4-VP16 UAS-luciferase, luminescence, 20 h. Potency, µM (series often up to 53.6 µM), without a hit: at the top dose activity, negative = inhibition, usual class: inhibitors. 310,000 tested, 3.5% active;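 note: Gal4-VP16 expression switched on by copper sulfate through the metallothionein promoter; potency is the fitted concentration of half-maximal effect; % is set by controls: 0 for no effect and ±100 for the full control effect; nearly all actives have a fitted effect of over 50% in size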
Numbers without * were called inactive; ? = inconclusive; . = not tested or not shown; [ ] = another dose, or the depositor's remark. Unless noted, calls come from the whole dose curve; as a rule, active = well fitted curve in the direction sought with a large enough effect; inconclusive = small, poorly fitted or top-dose-only effect, or another doubt; inactive = no such curve, though single readings can be large; an effect the other way counts as inactive or inconclusive.

SMILES	ERG-DNA inh	RORg inh	Giardia killer	a7 integrin act	Gal4-VP16 FLuc
O=[N+]([O-])c1ccc(/C=C/c2ccc3cccc([N+](=O)[O-])c3n2)cc1	4%	?	-28	11%	-27%
NC(=S)N=Nc1c(O)n(CCCl)c2ccccc12	4%	1µM*	-8	-21%	3.2µM*
Cc1ccc2c(c1)[nH]c1c(=O)n(CCC3=CCCCC3)cnc12	.	41%	.	.	-10%
COc1ccc(NC(=O)c2cncc(Br)c2)cc1S(N)(=O)=O	-5%	11µM*	10	-2%	4%
COc1cccc(Nc2c3c(nc4c(-c5ccccc5)c(C)nn24)CCC3)c1	-3%	?	13	-1%	3.2µM*
O=C(CCc1ccccc1)NC(=S)Nc1cccc(C(=O)O)c1	8%	-33%	-16	-23%	-20%
O=C(CN1CCN(S(=O)(=O)c2ccc(Cl)s2)CC1)N1CCOCC1	0%	9%	9	19%	11%
CC(C)(C)c1ccc(/C=N/Nc2nncn2N)cc1	-17%	-33%	22	-32%	?
O=C(NC(=S)Nc1cccc2[nH]ncc12)c1ccccc1	3%	-9%	0	-21%	-7%
N#Cc1ccc(/C=C\c2nccc3c2[nH]c2ccccc23)cc1	12%	0.45µM*	14	-60%	2.2µM*
O=C(NCCc1nc2ccccc2n1CCOc1cccc2ccccc12)C1CCCCC1	.	.	0	.	.
COc1ccc(-c2cc(C3C4C=CCC(C)C4C(=O)N3Cc3ccccc3)ccc2F)cc1OC (stereo not drawn)	.	?	6	.	8%
N/C(=N/OC(=O)c1cccc([N+](=O)[O-])c1)c1cccc([N+](=O)[O-])c1	9%	6%	-3	16%	-10%
O=C(NNC(=S)NC(=O)c1ccccc1[N+](=O)[O-])c1ccc(Cl)cc1Cl	-12%	5.6µM*	-13	-13%	-1%
CCn1cc(S(=O)(=O)c2cccc(C)c2)c(=O)c2cc(F)c(N3CCCCC3C)cc21 (stereo not drawn)	-1%	.	.	.	.
O=C(N/N=C/c1cccc(OC(=O)N2CCOCC2)c1)c1cccs1	-7%	?	0	?	13µM*
O=c1c2ccc(Cl)cc2[nH]c(=S)n1CCC1=CCCCC1	-3%	1.3µM*	13	1%	2.5µM*
S=C1NCN(C2CCCCC2)CN1c1ccccc1	-18%	22µM*	7	11%	?
CNC(=S)N/N=C(\C)c1ccccc1	9%	4µM*	3	3%	16µM*
COC(=O)CSc1nnc(-c2sc3ccccc3c2Cl)o1	-6%	?	-11	18%	20µM*
Cc1cccc(-n2c(-c3csc(C)c3C)n[nH]c2=S)c1	-3%	2.5µM*	7	24%	11µM*
Cc1ccccc1-n1c(-c2csc(C)c2C)n[nH]c1=S	0%	2.8µM*	18	2%	6.3µM*
COc1cccc(C(=O)Nc2ccc(-c3nc4ccccc4o3)c(O)c2)c1	.	5µM*	-1	-15%	7.1µM*
CCC(=O)Nc1ccc(NC(=O)c2cccc3c(Br)cccc23)cc1	12%	-1%	5	11%	-10%
CCOC(=O)CC(NC(=O)c1cc2cc(Cl)ccc2oc1=O)c1ccc(C)cc1 (stereo not drawn)	-1%	.	.	.	.
SMILES	ERG-DNA inh	RORg inh	Giardia killer	a7 integrin act	Gal4-VP16 FLuc
CC(=O)N1CCc2c(sc(NC(=O)c3ccc([N+](=O)[O-])o3)c2C#N)C1	1%	-40%	-88*	-23%	1%
COC(=O)CC1C(=O)NCCN1C(=O)c1ccc(Cl)cc1 (stereo not drawn)	4%	2%	35	9%	-1%
C/C(CC(=O)c1ccccc1)=N\NC(=O)CC#N	1%	4µM*	-6	1%	?
Cc1cnc(CNc2ccnc(-c3ccccc3C(F)(F)F)n2)cn1	.	0%	.	.	-1%
Oc1ccccc1/C=N/Nc1nn[nH]n1	11%	?	-4	-16%	-1%
CC(C)n1c(O)c(N=NC(=O)CNC(=O)Cc2ccc(Cl)cc2)c2ccccc21	2%	27%	-28	-9%	-9%
COc1cccc(/C=C2\SC(=S)N(CCCC(=O)N3CCCC3)C2=O)c1	10%	2.5µM*	0	-12%	-17%
COc1cc(C(=O)Nc2nc(-c3cc(C)ccc3C)c(C)s2)ccc1OCC(=O)Nc1ccc(F)cc1	-9%	22%	6	-32%	4%
CCn1ccnc1CN(C)Cc1nc(Cc2cccc(C(F)(F)F)c2)no1	-4%	18µM*	-1	17%	?
CSCCC(N)C(=O)O (stereo not drawn)	.	1%	.	.	-2%
COCCn1c(COc2ccc(C)cc2)nc2ccccc21	-4%	11µM*	-14	2%	-16%
CCCCC(=O)NC(c1ccc([N+](=O)[O-])cc1)c1c(O)ccc2ccccc12 (stereo not drawn)	5%	?	?	-58%	?
Clc1ccc(COn2c(-c3ccccc3)nc3ccccc32)cc1	2%	10µM*	-2	26%[7.66 µM]	?
CC(C)(C)c1ccc(OCCCC(=O)N2CCOCC2)cc1	11%	?	-3	?	11µM*
COc1cccc(C(=O)Cn2c(=N)n(C)c3ccccc32)c1	-5%	10µM*	-19	0%	?
COc1ccc2c(Cl)c(C(=O)N/N=C/c3ccc4c(c3)OCO4)sc2c1	-2%	1.1µM*	-8	-22%	0%
CCCCn1c(SCC(=O)c2cc(OC)ccc2OC)nc2cc(S(N)(=O)=O)ccc21	0%	12%	5	7%	0%
COc1ccc(CN2CCN(C(=O)CN3C(=O)C4C5C=CC(C5)C4C3=O)CC2)c(OC)c1OC (stereo not drawn)	-4%	-28%	14	-15%	6.3µM*
COc1cccc(/C=N/NC(=O)c2c(C)nc3ccc(Br)cn23)c1O	3%	2.5µM*	10	-28%	2.5µM*
COc1cc2c(cc1NC(=S)Nc1cccc3ccccc13)oc1ccccc12	-6%	10µM*	11	-1%	11µM*
OC(c1cccs1)c1nccc2ccccc12 (stereo not drawn)	-6%	-6%	7	-19%	5%
Fc1ccccc1OCCn1c(=S)[nH]c2ccccc21	4%	5.6µM*	-20	-3%	4.5µM*
O=C1c2ccccc2C(=O)N1c1cccc(N2C(=O)c3ccccc3C2=O)n1	.	.	-13	.	.
O=C1C(Cl)=C(NCCN2CCOCC2)C(=O)c2ncccc21	.	4.5µM*	.	.	2.8µM*
